Screens: PubChem BioAssay, several laboratories
Sampled rows, rich in hits. Any-hit rate of the full collection: about 3.7%.
BoNT-F LC inh: blocks Botulinum neurotoxin F light chain protease | inhibition, % at 10 µM | Multiplex microsphere protease cleavage assay, flow cytometry | AID 588497 | 0.22% of 360,000 active; in the data active = inhibition above about 35%, passing the limit was not always enough; inconclusive = no clear call, values can overlap the other calls; note: plate controls were buffer without enzyme for full effect and enzyme alone for no effect
MazF activator: MazEF (E. coli) toxin RNase activation. AID 504720. activation, % at 20 µM. 0.32% of 350,000 active. P0AE70. FAM/BHQ RNA-DNA oligo cleavage fluorescence, 5 h; in the data active = activation above about 50%
Anthrax LF prot: inhibitors of Bacillus anthracis lethal factor protease | multiplex microsphere protease cleavage assay, LF | inhibition, % at 10 µM | 0.12% of 360,000 active | AID 588501; note: plate controls were buffer without enzyme for full effect and enzyme alone for no effect
BoNT A protease: inhibitors of Botulinum neurotoxin A light chain protease | multiplex microsphere protease substrate cleavage, flow cytometry | inhibition, % at 10 µM | 0.17% of 360,000 active | AID 588499; note: plate controls were buffer without enzyme for full effect and enzyme alone for no effect
Autofluor counter: compound fluorescence in toxin protease inhibitor counterscreen; AID 624483; fluorescence intensity (no concentration beside the values); compound autofluorescence counterscreen, microsphere flow cytometry; hits give high values; 3.1% of 360,000 active; in the data active = fluorescence intensity above about 16000; inconclusive = no clear call, values can overlap the other calls
Numbers without * were called inactive; ? = inconclusive; nt = not tested or not shown; ! = not active in a repeat. Cut-off read from the data, not from the text of the source, unless noted: active = inhibition above about 30%; inconclusive = no clear call, values can overlap the other calls; inactive = below that.

SMILES	BoNT-F LC inh	MazF activator	Anthrax LF prot	BoNT A protease	Autofluor counter
Nn1c(SCC(=O)NC2CCCCC2)nnc1-c1ccccc1	14.8	3.7	-1.7	0.6	4547
O=C(O)/C(=C/c1ccco1)NC(=O)c1ccccc1	3.2	4.1	-0.2	-0.5	2050
O=C(NCc1ccco1)c1ccc(-c2cccc(Cl)c2)o1	-9.4	-6.4	-0.5	-1.9	4376
O=C(CN1C(=O)CSc2ccc(S(=O)(=O)N3CCOCC3)cc21)NCc1ccc(Cl)cc1	3.7	3.6	-1.2	2.0	5678
CCC(C)[C@H](N)c1nnc(SCC(=O)c2ccc(Cl)cc2)o1 (stereo partly drawn)	0.6	-2.9	-0.4	5.3	19418*
CC1=NN(C(=O)Cc2ccccc2)C(O)(c2cccnc2)C1 (stereo not drawn)	-2.4	-4.7	-0.6	?	21683*
O=C(COC(=O)CNC(=O)c1ccccc1)NCCNC(=O)COC(=O)CNC(=O)c1ccccc1	-5.1	1.8	5.0	-0.1	3674
COc1ccc(S(=O)(=O)NC(=O)C2(C)CCN2C(=O)C2(c3ccccc3)CCCC2)cc1 (stereo not drawn)	-2.1	nt	2.8	-0.5	3768
O=C(Nc1ccc(F)cc1)Nc1ccc(N2CCCC2)c(S(=O)(=O)Nc2ccccc2Cl)c1	-6.5	52.7*	-1.2	-0.6	1913
COc1cccc(NC(=O)N(CCCN2CCOCC2)C(C)c2cc3ccccc3o2)c1 (stereo not drawn)	3.7	-5.5	0.9	2.9	21426*
COc1ccc(C(=O)O/N=C(\C)c2nccs2)cc1	0.9	-3.7	0.0	0.4	3208
O=C1NC(=O)C(c2cn(-c3ccccc3)nc2-c2ccc(F)cc2)N1 (stereo not drawn)	?	4.8	-3.8	-0.5	4935
N#Cc1cc2ccccc2nc1SCC(=O)Nc1ccccc1N1CCOCC1	-3.1	50.8*	-0.4	-0.6	11422
O=C(c1ccc([N+](=O)[O-])cc1)N(Cc1ccc(Cl)cc1)N1C(=O)CCCC1=O	-6.2	6.7	-1.6	-5.0	17414*
O=C(Cn1nc(-c2ccccc2)ccc1=O)NCCN1CCN(Cc2ccccc2)CC1	-4.3	5.9	-9.0	-0.9	6531
O=c1ccnc(SCn2nnc3ccccc3c2=O)[nH]1	3.1	-0.7	-0.7	3.3	21117*
Cc1ccc(C)c(OCCC(=O)Nc2ccc3c(c2)OCO3)c1	-4.6	-1.5	3.4	-1.2	4198
Cc1ccc(NC(=O)CN2CCN(C(=O)c3ccco3)CC2)cc1	9.0	-10.1	-3.2	1.2	3693
CC(=O)NC(Cc1cc(C)ccc1C)C(=O)N1CCN(C(=O)c2ccc([N+](=O)[O-])cc2)CC1 (stereo not drawn)	-4.3	5.1	5.8	0.4	4049
COc1ccc(C(=O)N/C(=C/c2cccs2)C(=O)NCCCn2ccnc2)cc1OC	0.3	-1.9	0.1	0.8	20263*
CCN(CC)C1=NC(=[N+](CC)CC)c2ccccc21	16.6	8.6	-9.4	14.5	17474*
Cc1nn(-c2ccccc2)c(N2CCCC2)c1/C=N/O	-5.8	2.4	0.9	-6.1	24403*
S=c1[nH]c2ncccc2o1	1.5	3.2	1.0	-0.5	22317*
Cc1ccc(C(=O)CSc2n[nH]c(-c3ccco3)n2)cc1C	-3.2	4.3	-1.9	-1.6	17185*
CCOC(=O)C1=C(COC(=O)c2ccccc2[N+](=O)[O-])NC(=O)NC1C (stereo not drawn)	5.5	2.4	-1.3	0.2	5626
SMILES	BoNT-F LC inh	MazF activator	Anthrax LF prot	BoNT A protease	Autofluor counter
O=C(CSc1ccc2ccccc2n1)N1CCC(c2noc3ccc(F)cc23)CC1	-9.9	-0.6	0.4	-8.0	22244*
CCc1ccc(OCC2Cn3c(nc4c3c(=O)[nH]c(=O)n4C)O2)cc1 (stereo not drawn)	?	7.0	-5.2	1.3	4085
CC(=O)c1cccc(NS(=O)(=O)c2cc(OCC(N)=O)c(C)cc2Cl)c1	3.5	5.8	-2.4	1.5	19294*
C=Cc1c(C)c2cc3[nH]c(cc4nc(cc5nc(cc1[nH]2)C(C)=C5CCC(=O)O)C(CCC(=O)O)=C4C)c(C)c3C=C	-8.9	-46.7	7.5	42.9*!	6983
O=C(OCc1ccccc1)Oc1cncc(C(=O)O)c1	-4.9	-5.6	-5.6	-3.3	16938*
Cc1ccc(-n2ncc3c(=O)n(CC(=O)N(C(C)C)C(C)C)cnc32)cc1	?	8.5	-9.8	1.9	3909
COc1ccc(C(C#N)=Cc2ccccc2OC)cc1	3.8	3.0	-2.3	-0.8	3851
COc1ccc(C(=O)COC(=O)c2nc3nccc(C)n3n2)cc1F	-7.7	1.9	-0.2	-4.7	6489
CN1CCN(C(=O)CN(Cc2ccc(Cl)cc2)S(C)(=O)=O)CC1	-3.4	1.7	-2.3	-0.1	2734
CC(O)(c1cccc(F)c1)c1nc(-c2cnc3ccccc3c2)cs1 (stereo not drawn)	-0.5	nt	-8.0	0.1	3678
CC(=O)Nc1ccc(NC(=O)COC(=O)c2c(C)nn(-c3ccccc3)c2C)cc1	-0.5	0.5	-2.0	0.3	2061
Cc1cccc(C(=O)OCC(=O)N2CCCC2=O)c1[N+](=O)[O-]	nt	1.1	nt	nt	nt
CCN(CC)S(=O)(=O)c1cccc(-c2nnc(SCC(=O)NC3CCCCCCC3)n2N)c1	-5.2	1.2	1.2	-4.9	21228*
CN1CCN(CCCNC(=O)c2nnc(Cc3c(F)cccc3Cl)o2)CC1	8.9	-7.0	-8.9	9.7	18850*
CCCCOc1ccc(/C=C(\C#N)C(=O)NC2CC2)cc1	50.5*	5.3	?	9.9	3581
COCCNC(=O)C[C@H]1C[C@H]2c3cc(NS(=O)(=O)c4ccc(F)cc4)ccc3O[C@H]2[C@H](CO)O1	0.2	6.5	-4.3	-0.4	3462
c1ccc2c(c1)oc1c(NCC3CCCO3)ncnc12 (stereo not drawn)	2.4	2.5	0.5	0.1	23180*
COc1cc2c(cc1OC)C(c1ccc(-c3ccccc3Cl)o1)=NCC2	6.1	-4.2	0.4	7.2	20487*
Cc1ccc(S(=O)(=O)N(C)C[C@@H]2OCc3cnnn3CCCC(=O)N([C@H](C)CO)C[C@H]2C)cc1	5.3	-14.2	-0.2	0.1	3583
COc1cccc(-c2oc3c(c2C#CC2(N)CCCCC2)C(O)CCC3)c1 (stereo not drawn)	-2.3	nt	-7.7	-1.4	6099
Cc1cccc(Oc2cc([N+](=O)[O-])cc3c2C(=O)Nc2ccccc2O3)c1	-1.3	4.9	0.1	2.0	3226
Nc1ccc(C(=O)NN2C(=O)[C@H](Cl)C2c2ccc(Cl)cc2)cc1 (stereo partly drawn)	-0.4	-20.1	2.0	0.2	5920
CCOC(=O)[C@]12CCC=C1N(Cc1ccc(Cl)cc1Cl)C(=O)[C@H](CC(=O)N1CCN(C(=O)c3ccco3)CC1)C2	-2.2	nt	0.8	-0.2	5620
OC[C@@H]1CCCN1Cc1nc(-c2cccs2)no1	-3.9	4.3	-0.9	-1.3	3126
Cc1ccc(Nc2nc3c([nH]2)c(=O)n(C)c(=O)n3C)cc1	-5.2	4.7	-2.5	-1.6	20196*
COc1cc(C(=O)Nc2nc3ccccc3[nH]2)ccc1OC(F)F	1.5	12.7	-10.8	-0.4	4408
